Experimental data: PubChem BioAssay (NCI)
This is part of a sample that, as a whole, favours compounds with a hit. Of some 83,000 tested, about 20% had one in any assay.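 Plates (96-well) were seeded with cells, treated with compound at one concentration, and incubated for 48 hours before percent growth was determined.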 Activity calls are given as the source filed them. How the source made its calls: active means growth percent below 10; inactive means the rest.

Columns and labels:
Assay in all cases: NCI-60 one-dose screen, 48 h (100 = growth as untreated, 0 = no growth, -100 = all killed)
Details in all cases: 10 µM unless noted
HCT-15 colon = system: HCT-15 colon
HT29 colon = system: HT29 colon
SNB-75 CNS = system: SNB-75 CNS
SNB-19 CNS = system: SNB-19 CNS
U251 CNS = system: U251 CNS
PC-3 prostate = system: PC-3 prostate
SK-MEL-5 melanoma = system: SK-MEL-5 melanoma
UACC-62 melanoma = system: UACC-62 melanoma
LOX IMVI melanoma = system: LOX IMVI melanoma
SK-MEL-28 melanoma = system: SK-MEL-28 melanoma

Measured: growth

Nc1nc(N)c2nc(-c3cccc(O)c3)c(-c3cccc(O)c3)nc2n1
inactive: HCT-15 colon 92% | HT29 colon 68% | SNB-75 CNS 39.9% | SNB-19 CNS 70.8% | U251 CNS 71.6% | PC-3 prostate 76.6% | SK-MEL-5 melanoma 89.1% | UACC-62 melanoma 83% | LOX IMVI melanoma 89.6% | SK-MEL-28 melanoma 85.2%

CC[n+]1c(/C=C/C=C2\N(C)c3ccccc3C2(C)C)sc2ccccc21
inactive: SNB-75 CNS 28.8% | SNB-19 CNS 31.9% | U251 CNS 10.8% | PC-3 prostate 17.4% | UACC-62 melanoma 12.4% | SK-MEL-28 melanoma 37.1%
active: HCT-15 colon 6.66% | HT29 colon 6.94% | SK-MEL-5 melanoma -89.7% | LOX IMVI melanoma 2.76%

COc1cc(C(=O)NNC(=O)c2ccc(NC(=O)CCl)cc2)cc(OC)c1OC
inactive: HCT-15 colon 86.4% | HT29 colon 60.5% | SNB-75 CNS 87.4% | SNB-19 CNS 88.9% | U251 CNS 11.1% | PC-3 prostate 66.1% | SK-MEL-5 melanoma 77.9% | UACC-62 melanoma 66.9% | LOX IMVI melanoma 28.9% | SK-MEL-28 melanoma 86.9%

CN1CC[C@@H](c2c(O)cc(O)c3c(=O)cc(-c4ccccc4Cl)oc23)[C@@H]1CO
inactive: SNB-19 CNS 10.2%
active: HCT-15 colon 3.39% | HT29 colon -12.6% | SNB-75 CNS -63.9% | U251 CNS 4.32% | PC-3 prostate 1.22% | SK-MEL-5 melanoma -9% | UACC-62 melanoma -51.4% | LOX IMVI melanoma 6.25% | SK-MEL-28 melanoma -25.6%

CC(C)n1c(NCCc2ccc(O)c(O)c2)nc2c1c(=O)n(C)c(=O)n2C
inactive: HCT-15 colon 98.8% | HT29 colon 98.1% | SNB-75 CNS 80.2% | SNB-19 CNS 101% | U251 CNS 97.5% | PC-3 prostate 89.3% | SK-MEL-5 melanoma 92.8% | UACC-62 melanoma 94.4% | LOX IMVI melanoma 95.2% | SK-MEL-28 melanoma 102%

CCNC(=O)Nc1nc2ccc(Oc3ccnc(C(=O)NC)c3)cc2s1
inactive: HCT-15 colon 52.7% | HT29 colon 29.8% | SNB-75 CNS 77.1% | SNB-19 CNS 81% | U251 CNS 58% | PC-3 prostate 76.1% | SK-MEL-5 melanoma 66.8% | UACC-62 melanoma 60% | LOX IMVI melanoma 70.7% | SK-MEL-28 melanoma 80.3%

Oc1ccc(/C=N/Nc2nnc(N/N=C/c3ccc(O)cc3O)c3ccccc23)c(O)c1
active: HCT-15 colon 7.14% | HT29 colon -35.3% | SNB-75 CNS -46.9% | SNB-19 CNS -1.04% | U251 CNS -25% | PC-3 prostate -50.8% | SK-MEL-5 melanoma -17.7% | UACC-62 melanoma -94.8% | LOX IMVI melanoma -51.4% | SK-MEL-28 melanoma -43.3%

COc1cc(NCCN(CC(C)C)CC(C)C)c2ncc(C)cc2c1
inactive: HCT-15 colon 34.2% | HT29 colon 86.1% | SNB-75 CNS 95.3% | SNB-19 CNS 85.3% | U251 CNS 67.9% | PC-3 prostate 47.8% | SK-MEL-5 melanoma 23.6% | UACC-62 melanoma 53% | LOX IMVI melanoma 15.5% | SK-MEL-28 melanoma 79.7%

CCc1nc2cc(/C=C/C(=O)NO)ccc2c(=O)n1CCc1ccc(F)cc1
active: HT29 colon 8.3% | U251 CNS -20.8% | SK-MEL-5 melanoma -37.8% | UACC-62 melanoma -28.8% | LOX IMVI melanoma -73.2%
inactive: HCT-15 colon 24.7% | SNB-75 CNS 30.6% | SNB-19 CNS 23.6% | PC-3 prostate 13.2% | SK-MEL-28 melanoma 22.8%

O=c1[nH]c(N2CCOCC2)nc2scc(-c3ccccc3)c12
inactive: HCT-15 colon 99% | HT29 colon 86.8% | SNB-75 CNS 84.3% | SNB-19 CNS 106% | U251 CNS 69.5% | PC-3 prostate 94.6% | SK-MEL-5 melanoma 98.7% | UACC-62 melanoma 99.2% | LOX IMVI melanoma 100% | SK-MEL-28 melanoma 110%

C[C@H](NC(=O)c1c(N)nn2cccnc12)c1cc2cccc(C#Cc3cnn(C)c3)c2c(=O)n1-c1ccccc1
inactive: HCT-15 colon 10.6% | SNB-19 CNS 39.3% | U251 CNS 16.7% | PC-3 prostate 18.9% | SK-MEL-5 melanoma 44% | UACC-62 melanoma 15.6% | SK-MEL-28 melanoma 45.5%
active: HT29 colon 2.38% | SNB-75 CNS -6.15% | LOX IMVI melanoma 7.86%

O=C(c1c(F)ccc(NS(=O)(=O)N2CC[C@@H](F)C2)c1F)c1c[nH]c2ncc(-c3cnc(C4CC4)nc3)cc12
inactive: HCT-15 colon 44.1% | SNB-75 CNS 37.7% | SNB-19 CNS 52.8% | U251 CNS 42.4% | PC-3 prostate 46.5% | SK-MEL-5 melanoma 22% | LOX IMVI melanoma 15.9%
active: HT29 colon 3.81% | UACC-62 melanoma -22.9% | SK-MEL-28 melanoma -5.44%

NC(=O)N1N=C(c2ccc(Cl)cc2)CC1c1cn(-c2ccccc2)nc1-c1ccc(Cl)cc1 (stereo not given)
inactive: HCT-15 colon 72% | HT29 colon 51.1% | SNB-19 CNS 44% | U251 CNS 46% | PC-3 prostate 52.8% | SK-MEL-5 melanoma 79% | UACC-62 melanoma 61.7% | LOX IMVI melanoma 55.9% | SK-MEL-28 melanoma 78.4%
active: SNB-75 CNS -10.5%

CC(=O)OCCC/C(=C\c1ccc2ccccc2c1)[N+](=O)[O-]
active: HCT-15 colon -69.4% | HT29 colon -29.8% | SNB-75 CNS -88.9% | SNB-19 CNS -39.5% | U251 CNS -90.7% | PC-3 prostate -96.8% | SK-MEL-5 melanoma -94% | UACC-62 melanoma -75.5% | LOX IMVI melanoma -83.3% | SK-MEL-28 melanoma -91.1%

C=CC(=O)Nc1cc2c(Nc3ccc(F)c(Cl)c3)ncnc2cc1OCCCN1CCOCC1
inactive: SNB-19 CNS 17.4% | U251 CNS 21.2% | PC-3 prostate 17.5% | SK-MEL-5 melanoma 48.7%
active: HCT-15 colon -32% | HT29 colon -74.9% | SNB-75 CNS -15.9% | UACC-62 melanoma -49.7% | LOX IMVI melanoma -87% | SK-MEL-28 melanoma -19%

COc1cc(C2CC(c3ccc(Cl)cc3)=NN2c2ccc(Cl)cc2)cc(OC)c1OC (stereo not given)
inactive: HCT-15 colon 91.2% | HT29 colon 94.7% | SNB-75 CNS 58.7% | SNB-19 CNS 88.1% | U251 CNS 85.1% | PC-3 prostate 64.1% | SK-MEL-5 melanoma 97.9% | UACC-62 melanoma 77% | LOX IMVI melanoma 99.8% | SK-MEL-28 melanoma 96.1%

O=C(Nc1cnn2ccc(N3CCC[C@@H]3c3cc(F)ccc3F)nc12)N1CC[C@H](O)C1
inactive: HCT-15 colon 92.6% | HT29 colon 74.1% | SNB-75 CNS 29.1% | SNB-19 CNS 92% | U251 CNS 85.7% | PC-3 prostate 89.4% | SK-MEL-5 melanoma 97.8% | UACC-62 melanoma 99% | LOX IMVI melanoma 80.1% | SK-MEL-28 melanoma 109%

Cc1cc2c3c(cccc3c1)C(=O)c1ccccc1-2
inactive: HCT-15 colon 93.5% | HT29 colon 94.9% | SNB-75 CNS 111% | SNB-19 CNS 97.8% | U251 CNS 98.8% | PC-3 prostate 93.6% | SK-MEL-5 melanoma 95.2% | UACC-62 melanoma 85.1% | LOX IMVI melanoma 86.8% | SK-MEL-28 melanoma 105%

C[C@@H]1COCCN1c1cc(C2([S@](C)(=N)=O)CC2)nc(-c2ccnc3[nH]ccc23)n1
inactive: HCT-15 colon 31.7% | HT29 colon 13.4% | SNB-75 CNS 31.1% | SNB-19 CNS 28% | U251 CNS 32.2% | PC-3 prostate 50.7% | SK-MEL-5 melanoma 21.4% | UACC-62 melanoma 23.7% | SK-MEL-28 melanoma 70.7%
active: LOX IMVI melanoma 2.37%

Cc1oc2c(C(=O)N/N=C\c3ccc(O)cc3O)c[nH]c2c1C
inactive: HT29 colon 25.6% | SNB-75 CNS 40.2% | SNB-19 CNS 35.5% | U251 CNS 20.2% | PC-3 prostate 43.4% | SK-MEL-5 melanoma 23.6% | SK-MEL-28 melanoma 32.1%
active: HCT-15 colon 9.44% | UACC-62 melanoma 2.05% | LOX IMVI melanoma -7.96%

CCC1(/C=N/NC(N)=S)NC(=O)NC1=O (stereo not given)
inactive: HCT-15 colon 107% | HT29 colon 94.9% | SNB-75 CNS 95.9% | SNB-19 CNS 109% | U251 CNS 86.8% | PC-3 prostate 85.1% | SK-MEL-5 melanoma 102% | UACC-62 melanoma 104% | LOX IMVI melanoma 102% | SK-MEL-28 melanoma 111%

CO[C@H]1C[C@@H]2CC[C@@H](C)[C@@](O)(O2)C(=O)C(=O)N2CCCC[C@H]2C(=O)O[C@H]([C@H](C)C[C@@H]2CC[C@@H](OCCO)[C@H](OC)C2)CC(=O)[C@H](C)/C=C(\C)[C@@H](O)[C@H](OC)C(=O)[C@H](C)C[C@H](C)\C=C/C=C/C=C/1C
inactive: HCT-15 colon 53.9% | HT29 colon 44.1% | SNB-75 CNS 20.8% | SNB-19 CNS 49.5% | U251 CNS 42.7% | PC-3 prostate 44.3% | SK-MEL-5 melanoma 63.5% | UACC-62 melanoma 40.8% | LOX IMVI melanoma 40.3% | SK-MEL-28 melanoma 44%

COc1cc2ncnc(Oc3cccc(NC(=O)Nc4cc(C(C)(C)C(F)(F)F)on4)c3)c2cc1OC
inactive: HCT-15 colon 22.4% | SNB-75 CNS 38.1% | SNB-19 CNS 74.9% | U251 CNS 50.8% | PC-3 prostate 35.1%
active: HT29 colon 6.54% | SK-MEL-5 melanoma 0.0888% | UACC-62 melanoma -10.5% | LOX IMVI melanoma 0.911% | SK-MEL-28 melanoma -3.09%

O=C1/C(=C\c2cccc(OCCCCCOc3ccc(Cl)cc3)c2)N=C2SCCCN12
inactive: HCT-15 colon 57.7% | HT29 colon 67.4% | SNB-75 CNS 71.3% | SNB-19 CNS 75% | U251 CNS 74.1% | PC-3 prostate 28.8% | UACC-62 melanoma 56.6% | LOX IMVI melanoma 67.1% | SK-MEL-28 melanoma 58.7%
active: SK-MEL-5 melanoma -6.82%

CCN(CCCOc1ccc2c(Nc3cc(CC(=O)Nc4cccc(F)c4)[nH]n3)ncnc2c1)CCOP(=O)(O)O
inactive: HCT-15 colon 84.7% | HT29 colon 30.5% | SNB-75 CNS 80.5% | SNB-19 CNS 71.1% | U251 CNS 71.8% | PC-3 prostate 80% | SK-MEL-5 melanoma 99.8% | UACC-62 melanoma 53.7% | LOX IMVI melanoma 42% | SK-MEL-28 melanoma 55.3%

Cc1[nH]c(/C=C2\C(=O)Nc3ccc(F)cc32)c(C)c1C(=O)NC[C@H](O)CN1CCOCC1
active: HT29 colon 9.81% | LOX IMVI melanoma 9.27%
inactive: HCT-15 colon 19.1% | SNB-75 CNS 35.2% | SNB-19 CNS 96.7% | U251 CNS 60.5% | PC-3 prostate 36.2% | SK-MEL-5 melanoma 21.4% | UACC-62 melanoma 29.9% | SK-MEL-28 melanoma 17.7%

COc1cc(-c2cc(-c3ccc(Nc4ccnc5cc(Cl)ccc45)cc3)nc(N3CCOCC3)n2)cc(OC)c1OC
active: HCT-15 colon -29.8% | HT29 colon -21.8% | SNB-75 CNS -25.3% | U251 CNS -57.1% | PC-3 prostate -5.02% | LOX IMVI melanoma 4.79% | SK-MEL-28 melanoma 7.13%
inactive: SNB-19 CNS 28.8% | SK-MEL-5 melanoma 28% | UACC-62 melanoma 70.1%
